# Data taken from PubChem BioAssay (Tox21).
# A number with no mark means an inactive call. Records with an inconclusive call do not appear. Where a call stands in place of a potency, no number is given. Active and inactive are the calls of the source. Unless noted, calls come from the whole dose curve; as a rule, active = well fitted curve in the direction sought with a large enough effect in the repeat runs; inconclusive = weak or mixed curves; inactive = no such curve, though single readings can be large; an effect the other way counts as inactive or inconclusive.
# How the values were obtained:
# [1] = qHTS assay for small molecules that induce genotoxicity in human embryonic kidney cells expressing luciferase-tagged ATAD5 (AID 651632); note: nearly all actives have a fitted effect of over 15% in size
# In short: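 Cells were seeded at 2,000 per well, dosed with compound, and incubated 16 hr at 37C in 5% CO2. Luciferase activity was then quantified after a 30 min room-temperature incubation with Amplite.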
# [2] = qHTS assay for small molecule agonists of the p53 signaling pathway - cell viability (AID 651633; calls by dose curve; note: nearly all actives have a fitted effect of over 30% in size; note: potency is the fitted concentration of half-maximal effect)
# In short: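 Viability counter-read: CellTiter-Glo luminescence (30 min, room temperature) in the same p53RE-bla plates. These plates had been exposed to compounds for 16 h at 37 C.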
# [3] = qHTS assay for small molecule disruptors of the mitochondrial membrane potential - cell viability (AID 720634; calls by dose curve;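 note: human HepG2 liver cancer cells; series mostly up to about 83 µM; nearly all actives have a fitted effect of over 20% in size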)
# In short: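 Cytotoxicity was measured by ATP quantitation in HepG2 wells that had first been treated with compound for 1 hr and stained with m-MPI dye; CellTiter-Glo incubation was 30 min at room temperature.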
# [4] = qHTS assay to test for compound auto fluorescence at 590 nm (red) in HepG2 cells (AID 720674)
# In short: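 Red autofluorescence (Ex/Em 540/590 nm, Rose Bengal sodium equivalents) was measured in HepG2 cells, 2,000 per well in MEM plus 10% FBS, plated overnight at 37 C. Readings were taken 1 hr after adding 23 nL compound or DMSO, at 37 C and 5% CO2.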
# [5] = qHTS assay to test for compound auto fluorescence at 535 nm (green) in HepG2 cells (AID 720675)
# [6] = qHTS assay to test for compound auto fluorescence at 460 nm (blue) in HEK293 cells (AID 720678)
# In short: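 HEK293, 2,000 cells/well, 10% dialyzed FBS; attach 4-5 hr 37C; pin compound or DMSO; o/n 37C/5% CO2; fluorescence 405/460 nm; triamterene-equivalent units.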
# [7] = qHTS assay to test for compound auto fluorescence at 590 nm (red) in HEK293 cells (AID 720679)
# In short: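 Intensity at 540nm excitation and 590nm emission is reported as Rose Bengal sodium-equivalent autofluorescence. Measurements followed overnight exposure (37C, 5% CO2) of HEK293 cells, 2,000 per well, to 23 nL compound.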
# [8] = qHTS assay to test for compound auto fluorescence at 535 nm (green) in HEK293 cells (AID 720680)
# [9] = qHTS assay to test for compound auto fluorescence at 460 nm (blue) in HEK293 cell free culture (AID 720681)
# In short: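 Blue fluorescence (Ex 405/Em 460 nm, triamterene-equivalent) was read immediately after pin transfer of compound or DMSO into medium (DMEM, 10% FBS) without cells.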
# [10] = qHTS assay to test for compound auto fluorescence at 535 nm (green) in HEK293 cell free culture (AID 720682)
# In short: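 Cell-free medium (DMEM, 10% FBS) receives compound or DMSO by pintool. Plate read directly at Ex 485/Em 535 nm. Signal converted to fluorescein equivalency.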
# [11] = qHTS assay to test for compound auto fluorescence at 590 nm (red) in HEK293 cell free culture (AID 720683)
# In short: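 Red-channel autofluorescence of compounds in culture medium (DMEM, 10% FBS), no cells, measured at 540/590 nm. Rose Bengal sodium is the reference fluorophore for equivalence.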
# [12] = qHTS assay to test for compound auto fluorescence at 590 nm (red) in HepG2 cell free culture (AID 720684)
# In short: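 No cells present: MEM + 10% FBS only. Compound pinned in, red label read (540/590 nm). Activity = fluorescence equivalent to Rose Bengal sodium.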
# [13] = qHTS assay to test for compound auto fluorescence at 460 nm (blue) in HepG2 cell free culture (AID 720685)
# In short: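 Cell-free plates of MEM plus 10% FBS received 23 nL compound or DMSO vehicle; blue-channel (405/460 nm) intensity scored against triamterene as reference fluorophore.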
# [14] = qHTS assay to test for compound auto fluorescence at 535 nm (green) in HepG2 cell free culture (AID 720686)
# [15] = qHTS assay to test for compound auto fluorescence at 460 nm (blue) in HepG2 cells (AID 720687)
# In short: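 Blue-channel autofluorescence (Ex/Em 405/460 nm, triamterene-equivalent) was measured after 1 hr compound exposure at 37 C, 5% CO2. Cells were HepG2, plated overnight at 37 C in MEM plus 10% FBS.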
# [16] = qHTS assay for small molecules that induce genotoxicity in human embryonic kidney cells expressing luciferase-tagged ATAD5 - cell viability (AID 651634; calls by dose curve; note: nearly all actives have a fitted effect of over 25% in size)
# In short: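 Cells (HEK293T, luciferase-tagged ATAD5) are seeded at 2,000 per well, dosed with compound or DMSO vehicle, and incubated 15.5 hr at 37C and 5% CO2. CellTiter-Fluor is added for 30 min before fluorescence is measured.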
# [17] = target: Glucocorticoid receptor (Homo sapiens) (UniProt P04150); test: qHTS assay to identify small molecule agonists of the glucocorticoid receptor (GR) signaling pathway (AID 720691; active = well fitted activation curve with a large enough effect in the signal ratio in the repeat runs, not every such curve was filed as active; the % refers to the signal ratio)
# Glucocorticoid receptor (Homo sapiens), sequence (P04150 whole entry, looked up): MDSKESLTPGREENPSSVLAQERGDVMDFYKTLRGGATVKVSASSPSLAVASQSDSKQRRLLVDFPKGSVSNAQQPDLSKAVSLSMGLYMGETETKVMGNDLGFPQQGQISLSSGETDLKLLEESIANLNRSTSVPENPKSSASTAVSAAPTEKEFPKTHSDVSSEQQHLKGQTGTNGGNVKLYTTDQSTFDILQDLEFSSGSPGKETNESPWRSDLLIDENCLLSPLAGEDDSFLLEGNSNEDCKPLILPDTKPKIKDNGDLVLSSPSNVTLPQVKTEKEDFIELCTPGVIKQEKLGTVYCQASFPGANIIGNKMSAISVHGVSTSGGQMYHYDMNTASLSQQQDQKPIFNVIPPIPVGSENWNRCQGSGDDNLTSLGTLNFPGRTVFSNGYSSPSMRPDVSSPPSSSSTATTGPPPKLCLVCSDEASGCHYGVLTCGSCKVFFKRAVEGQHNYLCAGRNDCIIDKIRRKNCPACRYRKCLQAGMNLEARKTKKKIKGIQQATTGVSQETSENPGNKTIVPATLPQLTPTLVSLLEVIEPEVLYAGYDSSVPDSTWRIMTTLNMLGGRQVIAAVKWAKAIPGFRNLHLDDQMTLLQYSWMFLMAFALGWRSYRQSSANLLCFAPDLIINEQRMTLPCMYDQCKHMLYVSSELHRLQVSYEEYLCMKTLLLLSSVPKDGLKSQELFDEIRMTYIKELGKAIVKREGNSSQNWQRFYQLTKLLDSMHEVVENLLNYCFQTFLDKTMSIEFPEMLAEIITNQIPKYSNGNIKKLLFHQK
# In short: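 Steps: seed GR-bla HeLa cells, incubate 4 h at 37 C/5% CO2; pin-transfer DMSO-dissolved compounds; incubate 18 h at 37 C; add LiveBLAzer B/G FRET substrate; after 2 h at room temperature, measure fluorescence.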
# [18] = target: Glucocorticoid receptor (Homo sapiens) (UniProt P04150); test: qHTS assay to identify small molecule antagonists of the glucocorticoid receptor (GR) signaling pathway (AID 720692; active = well fitted inhibition curve with a large enough effect in the signal ratio in the repeat runs, not every such curve was filed as active; the % refers to the signal ratio)
# In short: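 Antagonism was scored as loss of dexamethasone-driven (5 nM final) reporter signal in HeLa cells bearing a glucocorticoid response element–beta-lactamase construct, after 18 h compound exposure at 37 C and 2 h FRET substrate loading.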
# [19] = qHTS assay for small molecule disruptors of the mitochondrial membrane potential (AID 720635); note: potency is the fitted concentration of half-maximal effect
# In short: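 Mitochondrial membrane potential tracked with Mito-MPS dye, red aggregates (ex 540/em 590 nm) against green monomers (ex 490/em 535 nm). Compound treatment 1 hr at 37C, dye 30 min in HepG2.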
structure (smiles),measurement,setting,value
C[C@@H](CN(C)C)CN1c2ccccc2Sc2ccccc21,Potency,[1],inactive
same,Potency,[2],inactive
same,Potency,[3],inactive
same,"fluorescence, relative to Rose Bengal",[4],0.322% [at 18.6 µM]
same,"fluorescence, % of fluorescein control",[5],0.0297% [at 18.6 µM]
same,"fluorescence, % of triamterene",[6],-0.151% [at 18.6 µM]
same,"fluorescence, % of fluorescent control",[7],-0.0905% [at 18.6 µM]
same,"fluorescence, % of fluorescein",[8],-0.0143% [at 18.6 µM]
same,"fluorescence, % of fluorescent control",[9],0.0136% [at 18.6 µM]
same,activity change,[10],-0.0963% [at 18.6 µM]
same,"fluorescence, % of fluorescent control",[11],0.012% [at 18.6 µM]
same,"fluorescence, % of Rose Bengal",[12],-0.209% [at 18.6 µM]
same,"fluorescence, % of fluorescent control",[13],0.0401% [at 18.6 µM]
same,"fluorescence, % of fluorescein control",[14],-0.0052% [at 18.6 µM]
same,"fluorescence, % of fluorescent control",[15],-0.0799% [at 18.6 µM]
CN1CC(=O)N2[C@H](c3ccc4c(c3)OCO4)c3[nH]c4ccccc4c3C[C@@H]2C1=O,Potency,[1],inactive
same,Potency,[16],inactive
same,Potency,[3],inactive
same,outcome,[4],inactive
same,outcome,[5],inactive
same,Potency,[6],inactive
same,outcome,[7],inactive
same,outcome,[8],inactive
same,Potency,[9],inactive
same,outcome,[10],inactive
same,outcome,[11],inactive
same,Potency,[13],inactive
same,outcome,[14],inactive
same,Potency,[15],inactive
same,Potency,[17],inactive
same,Potency,[18],inactive
C/C=C/C=C/C=O,Potency,[1],inactive
same,Potency,[16],inactive
same,Potency,[3],inactive
same,Potency,[19],inactive
same,outcome,[4],inactive
same,outcome,[5],inactive
same,Potency,[6],inactive
same,outcome,[7],inactive
same,Potency,[9],inactive
same,outcome,[10],inactive
same,outcome,[11],inactive
same,outcome,[12],inactive
same,Potency,[13],inactive
same,outcome,[14],inactive
same,Potency,[15],inactive
same,Potency,[17],inactive
CC1(CN2CCC(n3c(=O)[nH]c4ccccc43)CC2)OCc2ccccc2-n2cccc21 (configuration not stated),Potency,[1],inactive
same,Potency,[2],29.8 µM (active)
same,Potency,[3],inactive
same,Potency,[19],29.8 µM (active)
same,outcome,[4],inactive
same,outcome,[5],inactive
same,Potency,[6],inactive
same,outcome,[7],inactive
same,outcome,[8],inactive
same,outcome,[10],inactive
same,outcome,[11],inactive
same,outcome,[12],inactive
same,Potency,[13],inactive
same,Potency,[15],inactive
same,Potency,[17],inactive
